This note sets out measurements from the supplement of paper PMC10849652.

The full data set covers some 8,800 targets. This sample favours those with a hit. About 0.5% of all pairs of compound and target were hits. Values without a mark were called inactive.

UniProt Q8TCG2, sequence (Q8TCG2 whole entry, looked up): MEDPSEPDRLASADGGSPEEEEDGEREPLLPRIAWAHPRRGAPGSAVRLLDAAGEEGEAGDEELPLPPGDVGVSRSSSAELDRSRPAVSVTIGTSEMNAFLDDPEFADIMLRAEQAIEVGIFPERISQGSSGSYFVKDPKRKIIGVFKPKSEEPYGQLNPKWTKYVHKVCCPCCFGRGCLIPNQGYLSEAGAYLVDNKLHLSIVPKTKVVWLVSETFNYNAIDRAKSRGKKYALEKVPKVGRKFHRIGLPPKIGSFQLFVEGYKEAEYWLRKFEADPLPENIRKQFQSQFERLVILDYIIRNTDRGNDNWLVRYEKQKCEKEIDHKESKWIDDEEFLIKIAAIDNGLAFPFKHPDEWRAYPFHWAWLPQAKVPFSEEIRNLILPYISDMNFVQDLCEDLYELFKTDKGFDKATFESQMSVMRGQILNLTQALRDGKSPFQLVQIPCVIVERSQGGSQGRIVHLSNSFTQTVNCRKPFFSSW
UniProt P07737, sequence (P07737 whole entry, looked up): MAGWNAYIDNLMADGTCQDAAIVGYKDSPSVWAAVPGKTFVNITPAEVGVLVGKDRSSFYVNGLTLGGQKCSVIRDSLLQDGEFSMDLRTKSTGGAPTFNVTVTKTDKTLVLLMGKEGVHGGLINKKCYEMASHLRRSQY
UniProt O00625, sequence (O00625 whole entry, looked up): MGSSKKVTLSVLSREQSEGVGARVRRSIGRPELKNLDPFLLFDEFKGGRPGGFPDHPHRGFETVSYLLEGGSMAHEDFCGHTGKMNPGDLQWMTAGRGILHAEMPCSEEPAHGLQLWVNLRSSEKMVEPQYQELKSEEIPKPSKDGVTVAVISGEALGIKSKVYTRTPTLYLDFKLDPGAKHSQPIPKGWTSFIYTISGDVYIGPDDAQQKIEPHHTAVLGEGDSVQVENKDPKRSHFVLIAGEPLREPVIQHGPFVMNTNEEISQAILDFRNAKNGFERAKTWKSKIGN
UniProt Q9BZE2, sequence (Q9BZE2 whole entry, looked up): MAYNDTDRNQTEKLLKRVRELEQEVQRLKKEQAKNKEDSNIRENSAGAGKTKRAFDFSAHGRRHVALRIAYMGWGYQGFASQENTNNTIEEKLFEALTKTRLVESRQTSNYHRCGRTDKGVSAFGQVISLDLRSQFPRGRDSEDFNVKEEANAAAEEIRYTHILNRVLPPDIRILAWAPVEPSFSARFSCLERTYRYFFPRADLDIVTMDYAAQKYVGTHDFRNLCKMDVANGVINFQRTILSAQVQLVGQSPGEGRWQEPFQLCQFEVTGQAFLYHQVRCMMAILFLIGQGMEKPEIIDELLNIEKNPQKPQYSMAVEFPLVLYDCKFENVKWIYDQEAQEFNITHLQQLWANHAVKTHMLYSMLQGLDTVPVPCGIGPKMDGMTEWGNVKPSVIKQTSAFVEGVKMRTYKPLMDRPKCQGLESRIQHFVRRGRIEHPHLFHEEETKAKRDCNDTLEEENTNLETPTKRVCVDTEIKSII
UniProt P49643, sequence (P49643 whole entry, looked up): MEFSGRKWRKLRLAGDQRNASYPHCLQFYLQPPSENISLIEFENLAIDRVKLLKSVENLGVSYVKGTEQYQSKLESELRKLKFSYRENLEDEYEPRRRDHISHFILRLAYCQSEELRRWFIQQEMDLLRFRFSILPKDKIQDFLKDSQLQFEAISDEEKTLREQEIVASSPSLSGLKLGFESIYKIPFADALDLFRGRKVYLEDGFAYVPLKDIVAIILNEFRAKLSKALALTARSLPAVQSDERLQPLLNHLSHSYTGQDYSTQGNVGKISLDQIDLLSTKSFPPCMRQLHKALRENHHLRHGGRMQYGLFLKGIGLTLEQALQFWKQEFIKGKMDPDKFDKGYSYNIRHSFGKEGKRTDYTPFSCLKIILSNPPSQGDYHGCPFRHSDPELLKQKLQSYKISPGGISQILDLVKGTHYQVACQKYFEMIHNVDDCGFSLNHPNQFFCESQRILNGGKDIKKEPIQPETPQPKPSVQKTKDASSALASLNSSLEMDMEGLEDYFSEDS
UniProt Q8N8N7, sequence (Q8N8N7 whole entry, looked up): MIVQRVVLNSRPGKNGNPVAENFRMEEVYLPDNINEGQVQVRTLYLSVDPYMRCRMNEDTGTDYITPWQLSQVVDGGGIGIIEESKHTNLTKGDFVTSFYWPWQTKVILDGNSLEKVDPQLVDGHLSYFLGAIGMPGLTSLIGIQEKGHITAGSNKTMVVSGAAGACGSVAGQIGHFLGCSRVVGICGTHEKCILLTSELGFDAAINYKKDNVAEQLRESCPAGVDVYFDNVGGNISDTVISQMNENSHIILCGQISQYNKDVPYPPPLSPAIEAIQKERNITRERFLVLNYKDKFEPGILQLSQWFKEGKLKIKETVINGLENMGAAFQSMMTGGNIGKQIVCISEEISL
UniProt P48634, sequence (P48634 whole entry, looked up): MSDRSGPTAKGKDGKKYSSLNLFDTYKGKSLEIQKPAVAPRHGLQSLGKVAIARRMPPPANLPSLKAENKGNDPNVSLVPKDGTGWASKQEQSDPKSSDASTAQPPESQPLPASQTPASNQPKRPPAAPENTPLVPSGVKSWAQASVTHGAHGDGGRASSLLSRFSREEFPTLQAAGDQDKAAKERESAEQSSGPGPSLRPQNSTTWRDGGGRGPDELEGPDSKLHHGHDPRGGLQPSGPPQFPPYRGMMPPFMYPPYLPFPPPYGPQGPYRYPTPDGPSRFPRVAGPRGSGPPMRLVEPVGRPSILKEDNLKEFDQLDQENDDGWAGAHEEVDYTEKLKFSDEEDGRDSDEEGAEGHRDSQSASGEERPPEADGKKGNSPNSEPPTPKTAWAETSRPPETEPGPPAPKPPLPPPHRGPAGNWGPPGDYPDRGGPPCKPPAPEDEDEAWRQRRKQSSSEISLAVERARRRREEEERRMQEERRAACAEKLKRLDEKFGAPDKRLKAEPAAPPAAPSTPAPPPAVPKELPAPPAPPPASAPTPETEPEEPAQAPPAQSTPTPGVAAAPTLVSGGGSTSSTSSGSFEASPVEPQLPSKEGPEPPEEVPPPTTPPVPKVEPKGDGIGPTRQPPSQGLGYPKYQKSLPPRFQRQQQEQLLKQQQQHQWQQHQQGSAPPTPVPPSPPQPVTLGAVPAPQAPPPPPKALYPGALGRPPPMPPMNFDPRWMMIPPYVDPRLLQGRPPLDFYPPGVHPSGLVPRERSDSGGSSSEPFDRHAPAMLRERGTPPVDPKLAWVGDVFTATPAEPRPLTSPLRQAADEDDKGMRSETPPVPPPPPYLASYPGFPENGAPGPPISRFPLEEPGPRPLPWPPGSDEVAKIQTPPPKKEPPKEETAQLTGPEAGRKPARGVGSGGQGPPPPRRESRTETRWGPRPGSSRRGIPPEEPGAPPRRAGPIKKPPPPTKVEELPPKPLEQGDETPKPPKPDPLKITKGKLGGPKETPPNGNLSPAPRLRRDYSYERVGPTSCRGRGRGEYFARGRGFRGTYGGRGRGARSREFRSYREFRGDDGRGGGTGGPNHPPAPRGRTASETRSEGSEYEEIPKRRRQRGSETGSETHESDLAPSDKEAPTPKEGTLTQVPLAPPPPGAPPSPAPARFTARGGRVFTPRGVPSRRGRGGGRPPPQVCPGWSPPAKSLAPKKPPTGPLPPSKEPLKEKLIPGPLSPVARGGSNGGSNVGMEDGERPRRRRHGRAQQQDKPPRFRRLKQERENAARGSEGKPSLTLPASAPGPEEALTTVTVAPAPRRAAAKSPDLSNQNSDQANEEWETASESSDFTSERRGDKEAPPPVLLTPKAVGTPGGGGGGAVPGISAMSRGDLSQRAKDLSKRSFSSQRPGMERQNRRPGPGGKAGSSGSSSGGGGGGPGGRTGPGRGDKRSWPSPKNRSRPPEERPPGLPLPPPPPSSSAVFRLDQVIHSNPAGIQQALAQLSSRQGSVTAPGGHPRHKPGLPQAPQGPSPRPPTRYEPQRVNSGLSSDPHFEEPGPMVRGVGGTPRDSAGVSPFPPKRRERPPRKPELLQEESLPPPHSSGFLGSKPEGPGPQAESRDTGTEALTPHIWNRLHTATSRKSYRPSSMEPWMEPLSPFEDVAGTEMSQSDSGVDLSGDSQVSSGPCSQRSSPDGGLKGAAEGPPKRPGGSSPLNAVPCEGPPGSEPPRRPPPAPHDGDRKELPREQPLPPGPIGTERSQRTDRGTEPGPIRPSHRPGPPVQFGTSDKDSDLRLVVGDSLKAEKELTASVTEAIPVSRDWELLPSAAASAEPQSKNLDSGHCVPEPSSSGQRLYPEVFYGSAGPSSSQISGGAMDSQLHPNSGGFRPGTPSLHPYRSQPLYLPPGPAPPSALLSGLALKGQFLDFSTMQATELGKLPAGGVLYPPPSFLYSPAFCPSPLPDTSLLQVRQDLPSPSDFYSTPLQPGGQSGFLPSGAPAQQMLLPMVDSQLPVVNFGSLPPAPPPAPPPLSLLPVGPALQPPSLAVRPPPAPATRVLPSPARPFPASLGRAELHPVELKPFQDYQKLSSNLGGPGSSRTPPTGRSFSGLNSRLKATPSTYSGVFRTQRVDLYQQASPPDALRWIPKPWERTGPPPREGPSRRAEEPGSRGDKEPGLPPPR
UniProt O43741, sequence (O43741 whole entry, looked up): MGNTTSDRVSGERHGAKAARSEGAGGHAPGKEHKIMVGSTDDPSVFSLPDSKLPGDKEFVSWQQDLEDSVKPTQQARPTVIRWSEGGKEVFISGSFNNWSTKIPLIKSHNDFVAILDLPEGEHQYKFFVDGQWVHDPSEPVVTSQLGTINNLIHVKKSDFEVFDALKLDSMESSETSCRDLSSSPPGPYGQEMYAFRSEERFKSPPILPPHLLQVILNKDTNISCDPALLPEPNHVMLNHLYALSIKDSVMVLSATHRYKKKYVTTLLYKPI
UniProt P28065, sequence (P28065 whole entry, looked up): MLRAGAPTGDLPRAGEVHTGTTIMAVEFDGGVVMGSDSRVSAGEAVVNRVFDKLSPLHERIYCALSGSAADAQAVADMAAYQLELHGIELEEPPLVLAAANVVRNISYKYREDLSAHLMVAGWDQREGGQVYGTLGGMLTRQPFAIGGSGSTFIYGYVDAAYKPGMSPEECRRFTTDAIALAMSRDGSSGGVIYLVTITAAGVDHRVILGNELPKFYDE

Compound in this assay: Cc1ncc(-c2ccnc(Nc3ccc(S(C)(=O)=O)cc3)n2)n1C(C)C
The experiment in a line: log2 fold change, soluble protein after heating vs DMSO (PISA); higher = thermal stabilisation; K562 lysate, 10 uM; active = over 0.2 and 3.5 SD of the protein, either way, in both replicates (recomputed). Summed up: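 To prepare the extract, K562 pellets were dounce-homogenised in PBS pH 7.4 with 1 mM MgCl2, giving crude material at 1 mg/mL protein. This was treated with 10 μM compound for 30 min, then heated in aliquots for 3 min over 48°C-58°C before pooling and addition of NP-40 to 0.5% at 4°C. Centrifugation at 21,000xg for 90 min left soluble protein in the supernatant, which TMTpro 16plex LC-MS/MS quantified with equalised channel sums. Results are log-two fold changes in thermal stability compared with solvent controls, from duplicates.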
On to PRRC2A (UniProt P48634), for which the log2 fold change is 0.002. PSMB9 (UniProt P28065): the log2 fold change is -0.098. As to PRKAR2A (UniProt P13861), the log2 fold change is -0.016. In the case of PLEKHF1 (UniProt Q96S99) it was 0.012; in that of QKI (UniProt Q96PU8), 0.062. With PGRMC1 (UniProt O00264), the log2 fold change was -0.078. As to PYURF (UniProt Q96I23), the log2 fold change was 0.004. Take PRKAB2 (UniProt O43741): the log2 fold change is 0.106. For the target PHKA1 (UniProt P46020), the log2 fold change is -0.007. Consider PUS1 (UniProt Q9Y606), for which the log2 fold change was 0.01. Turning to POC5 (UniProt Q8NA72), the log2 fold change was 0.09. Regarding PELO (UniProt Q9BRX2), the log2 fold change is -0.026. In the case of PPIL2 (UniProt Q13356), the log2 fold change was 0.008. In the case of PUM1 isoform 3 (UniProt Q14671) it was 0.03; in that of PTPN7 isoform 3 (UniProt P35236), -0.021; in that of PDCD6IP isoform 2 (UniProt Q8WUM4), 0.004. In the case of PRPH isoform 2 (UniProt P41219) it was -0.024; in that of PIR (UniProt O00625), 0.012; in that of PTGR2 (UniProt Q8N8N7), 0.025. Consider PPP2R5C isoform 5 (UniProt Q13362), for which the log2 fold change was 0.022.

For PFKFB3 isoform 4 (UniProt Q16875), the log2 fold change is -0.021.

With PFDN2 (UniProt Q9UHV9), the log2 fold change was -0.045. In the case of PPFIA2 (UniProt O75334), the log2 fold change was -0.022. In the case of PCYT1B (UniProt Q9Y5K3) it was 0.022; in that of PPP1R11 (UniProt O60927), 0.074. For PMS2 (UniProt P54278), the log2 fold change is 0.039. As to PLXNB2 (UniProt O15031), the log2 fold change is 0.013. In the case of PUS3 (UniProt Q9BZE2) it was -0.042; in that of PSTPIP2 (UniProt Q9H939), 0.028; in that of PGPEP1 (UniProt Q9NXJ5), 0.07. Take PTPN6 isoform 4 (UniProt P29350): the log2 fold change is -0.043.

Turning to PDE2A (UniProt O00408), the log2 fold change was -0.008. Next, PPIL3 (UniProt Q9H2H8): 0.176; PI4K2B (UniProt Q8TCG2): 0.069. PRIM2 (UniProt P49643): the log2 fold change was -0.012. In the case of PFN1 (UniProt P07737) it was -0.008; in that of PIP4P2 (UniProt Q8N4L2), -0.015; in that of PLEKHO2 (UniProt Q8TD55), 0.118. In the case of POLD3 (UniProt Q15054) it was 0.029.
